In the supplement of paper PMC10849652 one finds log2 fold change data, which are given here for 40 targets.

Of roughly 7,900 targets only a part is listed; those with a hit were picked by preference. About 0.6% of all pairs of compound and target were hits.

UniProt P00374, sequence (P00374 whole entry, looked up): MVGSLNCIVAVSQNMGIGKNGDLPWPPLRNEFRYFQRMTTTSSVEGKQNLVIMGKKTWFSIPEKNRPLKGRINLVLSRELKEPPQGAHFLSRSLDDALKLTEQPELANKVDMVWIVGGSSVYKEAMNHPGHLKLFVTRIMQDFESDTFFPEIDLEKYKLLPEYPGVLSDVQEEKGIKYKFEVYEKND
UniProt Q5W0V3, sequence (Q5W0V3 whole entry, looked up): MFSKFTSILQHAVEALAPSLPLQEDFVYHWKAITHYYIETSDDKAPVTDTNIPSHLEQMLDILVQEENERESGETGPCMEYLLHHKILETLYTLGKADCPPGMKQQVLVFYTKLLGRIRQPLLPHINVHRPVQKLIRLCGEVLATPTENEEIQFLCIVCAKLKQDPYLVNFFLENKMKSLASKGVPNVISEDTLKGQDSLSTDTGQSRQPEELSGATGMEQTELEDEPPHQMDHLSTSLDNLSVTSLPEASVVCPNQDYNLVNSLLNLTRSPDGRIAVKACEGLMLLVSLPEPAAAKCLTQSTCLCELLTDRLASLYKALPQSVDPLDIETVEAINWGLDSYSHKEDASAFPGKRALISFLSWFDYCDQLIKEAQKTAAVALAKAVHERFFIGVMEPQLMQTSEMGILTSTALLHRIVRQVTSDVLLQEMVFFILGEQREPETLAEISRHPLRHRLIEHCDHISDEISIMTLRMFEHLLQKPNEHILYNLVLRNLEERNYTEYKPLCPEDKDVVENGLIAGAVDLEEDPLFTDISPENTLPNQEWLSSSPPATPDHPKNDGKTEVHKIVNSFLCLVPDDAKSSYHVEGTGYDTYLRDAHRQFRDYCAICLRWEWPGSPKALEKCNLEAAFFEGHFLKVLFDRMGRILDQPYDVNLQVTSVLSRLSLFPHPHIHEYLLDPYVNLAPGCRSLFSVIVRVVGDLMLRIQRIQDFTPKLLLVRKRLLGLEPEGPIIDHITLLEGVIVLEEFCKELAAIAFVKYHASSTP
UniProt O76075, sequence (O76075 whole entry, looked up): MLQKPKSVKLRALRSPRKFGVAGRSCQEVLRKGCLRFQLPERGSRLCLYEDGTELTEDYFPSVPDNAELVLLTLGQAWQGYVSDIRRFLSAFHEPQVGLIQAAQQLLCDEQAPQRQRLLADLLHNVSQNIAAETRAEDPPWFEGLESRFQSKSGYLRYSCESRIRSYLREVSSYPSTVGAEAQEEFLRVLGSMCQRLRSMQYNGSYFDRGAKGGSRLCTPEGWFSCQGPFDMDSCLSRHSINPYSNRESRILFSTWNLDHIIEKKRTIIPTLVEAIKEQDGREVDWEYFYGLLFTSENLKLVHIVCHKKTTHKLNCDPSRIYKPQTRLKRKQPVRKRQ
UniProt P50570, sequence (P50570 whole entry, looked up): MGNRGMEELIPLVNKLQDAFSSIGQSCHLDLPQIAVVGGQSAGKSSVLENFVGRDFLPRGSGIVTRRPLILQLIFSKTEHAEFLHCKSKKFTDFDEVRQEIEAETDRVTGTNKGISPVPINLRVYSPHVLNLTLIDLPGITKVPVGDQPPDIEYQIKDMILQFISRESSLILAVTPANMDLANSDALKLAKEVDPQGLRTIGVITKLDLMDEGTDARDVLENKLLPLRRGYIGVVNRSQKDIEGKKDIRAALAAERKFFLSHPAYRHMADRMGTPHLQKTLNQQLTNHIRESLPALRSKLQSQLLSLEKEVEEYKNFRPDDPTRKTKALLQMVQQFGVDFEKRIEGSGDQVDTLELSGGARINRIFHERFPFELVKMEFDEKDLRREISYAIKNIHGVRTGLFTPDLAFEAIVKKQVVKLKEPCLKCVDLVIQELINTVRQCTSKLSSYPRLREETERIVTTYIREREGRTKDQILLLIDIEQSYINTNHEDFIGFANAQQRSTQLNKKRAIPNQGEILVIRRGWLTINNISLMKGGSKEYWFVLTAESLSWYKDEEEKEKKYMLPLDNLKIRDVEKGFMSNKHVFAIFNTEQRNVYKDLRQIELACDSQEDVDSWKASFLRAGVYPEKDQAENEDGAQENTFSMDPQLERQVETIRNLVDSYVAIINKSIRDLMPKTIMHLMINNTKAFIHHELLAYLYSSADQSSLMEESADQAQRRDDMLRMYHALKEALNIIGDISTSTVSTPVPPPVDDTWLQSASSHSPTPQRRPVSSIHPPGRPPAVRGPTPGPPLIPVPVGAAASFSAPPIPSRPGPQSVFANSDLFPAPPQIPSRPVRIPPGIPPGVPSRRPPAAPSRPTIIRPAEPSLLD
UniProt Q14689, sequence (Q14689 whole entry, looked up): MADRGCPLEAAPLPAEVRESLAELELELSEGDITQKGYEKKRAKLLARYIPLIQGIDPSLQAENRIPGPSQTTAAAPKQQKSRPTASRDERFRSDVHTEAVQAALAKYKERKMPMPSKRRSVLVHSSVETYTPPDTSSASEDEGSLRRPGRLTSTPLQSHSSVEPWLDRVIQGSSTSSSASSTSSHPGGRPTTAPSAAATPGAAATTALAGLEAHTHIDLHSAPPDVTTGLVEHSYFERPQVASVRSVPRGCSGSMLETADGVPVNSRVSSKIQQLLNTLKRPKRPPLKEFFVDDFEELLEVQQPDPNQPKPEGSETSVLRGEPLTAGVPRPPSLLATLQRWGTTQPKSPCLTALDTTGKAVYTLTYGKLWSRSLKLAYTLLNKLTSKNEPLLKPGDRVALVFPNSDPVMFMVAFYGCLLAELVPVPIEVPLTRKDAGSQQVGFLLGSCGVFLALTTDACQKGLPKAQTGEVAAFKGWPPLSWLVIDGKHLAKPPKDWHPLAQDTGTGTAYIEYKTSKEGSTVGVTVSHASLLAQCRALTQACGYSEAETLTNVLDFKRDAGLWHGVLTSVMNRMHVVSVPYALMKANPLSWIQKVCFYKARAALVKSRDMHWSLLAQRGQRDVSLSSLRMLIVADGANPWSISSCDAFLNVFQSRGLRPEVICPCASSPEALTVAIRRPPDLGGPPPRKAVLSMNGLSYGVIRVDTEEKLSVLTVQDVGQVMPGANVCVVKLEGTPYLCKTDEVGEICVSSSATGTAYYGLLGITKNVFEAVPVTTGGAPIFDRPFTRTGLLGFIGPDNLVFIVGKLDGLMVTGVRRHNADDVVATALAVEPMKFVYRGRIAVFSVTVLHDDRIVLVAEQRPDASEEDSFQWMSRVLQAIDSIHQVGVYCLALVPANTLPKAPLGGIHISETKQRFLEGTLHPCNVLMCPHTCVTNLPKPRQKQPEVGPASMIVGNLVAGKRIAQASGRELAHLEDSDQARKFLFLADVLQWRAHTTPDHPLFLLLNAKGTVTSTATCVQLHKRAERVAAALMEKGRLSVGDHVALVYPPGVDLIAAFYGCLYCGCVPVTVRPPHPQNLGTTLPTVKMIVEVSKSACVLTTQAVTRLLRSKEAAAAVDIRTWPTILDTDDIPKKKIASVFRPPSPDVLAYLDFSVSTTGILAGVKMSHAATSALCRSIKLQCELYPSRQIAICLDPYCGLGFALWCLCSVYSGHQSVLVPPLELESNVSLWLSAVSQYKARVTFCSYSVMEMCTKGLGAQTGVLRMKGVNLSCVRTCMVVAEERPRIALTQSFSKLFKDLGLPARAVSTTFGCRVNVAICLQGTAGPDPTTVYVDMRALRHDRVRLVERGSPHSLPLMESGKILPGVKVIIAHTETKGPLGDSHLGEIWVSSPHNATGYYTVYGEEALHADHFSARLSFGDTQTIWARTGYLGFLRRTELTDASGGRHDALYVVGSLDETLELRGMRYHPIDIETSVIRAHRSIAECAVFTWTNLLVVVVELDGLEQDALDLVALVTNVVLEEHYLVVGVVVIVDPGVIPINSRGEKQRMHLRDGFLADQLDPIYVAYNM
UniProt Q8N5C7, sequence (Q8N5C7 whole entry, looked up): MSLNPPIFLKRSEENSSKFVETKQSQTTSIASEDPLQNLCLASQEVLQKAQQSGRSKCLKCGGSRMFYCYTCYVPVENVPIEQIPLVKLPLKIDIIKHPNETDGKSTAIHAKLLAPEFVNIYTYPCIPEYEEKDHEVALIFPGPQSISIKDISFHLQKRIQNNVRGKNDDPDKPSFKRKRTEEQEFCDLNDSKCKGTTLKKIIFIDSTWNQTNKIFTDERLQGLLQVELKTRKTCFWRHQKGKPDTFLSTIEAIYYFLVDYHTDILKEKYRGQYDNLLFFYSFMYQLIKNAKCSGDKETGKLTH
UniProt Q58WW2, sequence (Q58WW2 whole entry, looked up): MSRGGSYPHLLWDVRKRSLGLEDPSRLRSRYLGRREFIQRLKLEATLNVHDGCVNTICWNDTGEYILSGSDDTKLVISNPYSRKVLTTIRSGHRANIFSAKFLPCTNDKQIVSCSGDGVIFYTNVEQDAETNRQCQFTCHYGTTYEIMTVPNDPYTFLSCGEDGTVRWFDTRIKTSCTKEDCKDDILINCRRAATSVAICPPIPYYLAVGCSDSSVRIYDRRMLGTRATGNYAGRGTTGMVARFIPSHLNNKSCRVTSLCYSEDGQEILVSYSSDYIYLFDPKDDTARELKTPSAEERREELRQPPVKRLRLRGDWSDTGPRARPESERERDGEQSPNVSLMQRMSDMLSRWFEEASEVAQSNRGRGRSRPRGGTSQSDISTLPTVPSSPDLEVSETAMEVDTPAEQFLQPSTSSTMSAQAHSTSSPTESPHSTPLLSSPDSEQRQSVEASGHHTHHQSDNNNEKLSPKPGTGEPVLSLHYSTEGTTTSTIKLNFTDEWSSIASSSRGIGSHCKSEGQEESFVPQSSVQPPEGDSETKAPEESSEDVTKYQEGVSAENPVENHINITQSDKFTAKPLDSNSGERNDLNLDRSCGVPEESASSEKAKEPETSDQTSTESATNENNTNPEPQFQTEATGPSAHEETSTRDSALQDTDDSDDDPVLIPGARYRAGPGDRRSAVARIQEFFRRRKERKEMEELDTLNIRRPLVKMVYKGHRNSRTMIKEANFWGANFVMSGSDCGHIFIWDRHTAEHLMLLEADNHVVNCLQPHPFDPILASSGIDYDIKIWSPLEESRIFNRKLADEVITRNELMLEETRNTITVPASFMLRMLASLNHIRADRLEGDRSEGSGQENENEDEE

Compound in the first test: C[C@@H](Oc1cc(-c2cnn(C3CCNCC3)c2)cnc1N)c1c(Cl)ccc(F)c1Cl [crizotinib]
In words: log2 fold change, soluble protein after heating vs DMSO (PISA); higher = thermal stabilisation; K562 cells, 10 uM, 30 min; active = over 0.2 and 3.5 SD of the protein, either way, in both replicates (recomputed). The method, boiled down:
(§1)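 Values are thermal stability changes relative to control samples and are taken from duplicates. They are stated as log2 fold changes. Before quantification by TMTpro 16plex LC-MS/MS with equalised channel sums, K562 cells at 2×10^6 cells/mL were treated with 10 μM compound for 30 min, heated in aliquots for 3 min across 48°C-58°C, pooled, extracted in PBS with 0.5% NP-40 at 4°C, and centrifuged at 21,000xg for 90 min to give the soluble supernatant.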
Take DNAJB12 (UniProt Q9NXW2): the log2 fold change was -0.029 (inactive).

In the case of DHFR (UniProt P00374), the log2 fold change is 0.956 (active).

Turning to DFFB (UniProt O76075), the log2 fold change was 0.072 (inactive).

As to EXOC5 (UniProt O00471), the log2 fold change is -0.279 (active).

Consider DCTPP1 (UniProt Q9H773), for which the log2 fold change is 0.142 (inactive).

For DHX40 (UniProt Q8IX18), the log2 fold change is -0.109 (inactive).

EOGT (UniProt Q5NDL2): the log2 fold change is 0 (inactive).

On to DHCR7 (UniProt Q9UBM7), for which the log2 fold change is 0.192 (inactive).

Take CUTA isoform 2 (UniProt O60888): the log2 fold change is -0.045 (inactive).

ERLIN1 (UniProt O75477): the log2 fold change is -0.039 (inactive).

As for EXOC1 (UniProt Q9NV70), the log2 fold change is -0.336 (inactive).

For the target CUX1 isoform 2 (UniProt Q13948), the log2 fold change was -0.063 (inactive).

As to DNM2 (UniProt P50570), the log2 fold change was -0.082 (inactive).

For DHRS7B (UniProt Q6IAN0), the log2 fold change was 0.194 (inactive).

For the target DIP2A (UniProt Q14689), the log2 fold change is 0.087 (inactive).

Turning to FAM114A2 (UniProt Q9NRY5), the log2 fold change is -0.197 (inactive).

In the case of FAF2 (UniProt Q96CS3), the log2 fold change is -0.056 (inactive).

Turning to ECH1 (UniProt Q13011), the log2 fold change is -0.086 (inactive).

As to DDOST (UniProt P39656), the log2 fold change is -0.051 (inactive).

For DCAF6 isoform 3 (UniProt Q58WW2), the log2 fold change was 0.132 (inactive).

As to DHCR24 (UniProt Q15392), the log2 fold change was 0.428 (inactive).

As for DNAH11 (UniProt Q96DT5), the log2 fold change is 0.071 (inactive).

As to DCAF13 (UniProt Q9NV06), the log2 fold change was 0.067 (inactive).

CYBA (UniProt P13498): the log2 fold change was -0.108 (inactive).

Take FADS1, A0A0A0MR51: the log2 fold change is -0.049 (inactive).

Consider DPP8 (UniProt Q6V1X1), for which the log2 fold change was -0.003 (inactive).

Regarding DDB1 (UniProt Q16531), the log2 fold change was 0.033 (inactive).

Consider CUX1 isoform 3 (UniProt P39880), for which the log2 fold change was -0.023 (inactive).

EHBP1L1 (UniProt Q8N3D4): the log2 fold change was -0.01 (inactive).

Take EXOC7 (UniProt Q9UPT5): the log2 fold change was -0.25 (inactive).

Consider DHX36 (UniProt Q9H2U1), for which the log2 fold change was -0.101 (inactive).

Regarding DBR1 (UniProt Q9UK59), the log2 fold change is -0.022 (inactive).

Regarding ERLIN2 (UniProt O94905), the log2 fold change is -0.034 (inactive).

For DAG1 (UniProt Q14118), the log2 fold change was 0.119 (inactive).

Take EFL1 (UniProt Q7Z2Z2): the log2 fold change was -0.055 (inactive).

In the case of DHRS3 (UniProt O75911), the log2 fold change is 0.093 (inactive).

For FAM160B1 (UniProt Q5W0V3), the log2 fold change was -0.119 (inactive).

For EHD2 (UniProt Q9NZN4), the log2 fold change was -0.068 (inactive).

In the case of DTWD1 (UniProt Q8N5C7), the log2 fold change was 0.067 (inactive).

For FAM177A1 isoform 2 (UniProt Q8N128), the log2 fold change was -0.109 (inactive).

Compound in the next test: C[C@@H]1COCCN1C2=NC(=NC(=C2)C3(CC3)S(=O)(=O)C)C4=C5C=CNC5=CC=C4
Described as above. The method, boiled down:
as §1
For the target DNAJB12 (UniProt Q9NXW2), the log2 fold change was 0.038 (inactive).

As to DHFR (UniProt P00374), the log2 fold change is -0.015 (inactive).

Consider DFFB (UniProt O76075), for which the log2 fold change was 0.012 (inactive).

As to EXOC5 (UniProt O00471), the log2 fold change is -0.017 (inactive).

As to DCTPP1 (UniProt Q9H773), the log2 fold change was 0.179 (inactive).

In the case of DHX40 (UniProt Q8IX18), the log2 fold change is -0.003 (inactive).

As for EOGT (UniProt Q5NDL2), the log2 fold change was -0.054 (inactive).

As for DHCR7 (UniProt Q9UBM7), the log2 fold change was -0.085 (inactive).

CUTA isoform 2 (UniProt O60888): the log2 fold change is 0.021 (inactive).

For the target ERLIN1 (UniProt O75477), the log2 fold change is -0.038 (inactive).

As for EXOC1 (UniProt Q9NV70), the log2 fold change was -0.007 (inactive).

For the target CUX1 isoform 2 (UniProt Q13948), the log2 fold change was 0.029 (inactive).

Regarding DNM2 (UniProt P50570), the log2 fold change is 0.062 (inactive).

DHRS7B (UniProt Q6IAN0): the log2 fold change is 0.003 (inactive).

Regarding DIP2A (UniProt Q14689), the log2 fold change is 0.159 (inactive).

Consider FAM114A2 (UniProt Q9NRY5), for which the log2 fold change is 0.026 (inactive).

FAF2 (UniProt Q96CS3): the log2 fold change is 0.042 (inactive).

As for ECH1 (UniProt Q13011), the log2 fold change is 0.068 (inactive).

DDOST (UniProt P39656): the log2 fold change is -0.065 (inactive).

In the case of DCAF6 isoform 3 (UniProt Q58WW2), the log2 fold change is 0.026 (inactive).

Take DHCR24 (UniProt Q15392): the log2 fold change was 0.076 (inactive).

Regarding DNAH11 (UniProt Q96DT5), the log2 fold change is 0.062 (inactive).

On to DCAF13 (UniProt Q9NV06), for which the log2 fold change was -0.538 (active).

For CYBA (UniProt P13498), the log2 fold change is 0.024 (inactive).

With FADS1, A0A0A0MR51, the log2 fold change is -0.019 (inactive).

For the target DPP8 (UniProt Q6V1X1), the log2 fold change was 0.011 (inactive).

Regarding DDB1 (UniProt Q16531), the log2 fold change is 0.026 (inactive).

In the case of CUX1 isoform 3 (UniProt P39880), the log2 fold change was 0.086 (inactive).

As to EHBP1L1 (UniProt Q8N3D4), the log2 fold change was -0.005 (inactive).

EXOC7 (UniProt Q9UPT5): the log2 fold change is -0.028 (inactive).

Take DHX36 (UniProt Q9H2U1): the log2 fold change is -0.062 (inactive).

In the case of DBR1 (UniProt Q9UK59), the log2 fold change is 0.061 (inactive).

Turning to ERLIN2 (UniProt O94905), the log2 fold change was -0.167 (inactive).

With DAG1 (UniProt Q14118), the log2 fold change was 0.132 (inactive).

Consider EFL1 (UniProt Q7Z2Z2), for which the log2 fold change was 0.074 (inactive).

For DHRS3 (UniProt O75911), the log2 fold change is 0.115 (inactive).

As to FAM160B1 (UniProt Q5W0V3), the log2 fold change was 0.06 (inactive).

Consider EHD2 (UniProt Q9NZN4), for which the log2 fold change is 0.077 (inactive).

Consider DTWD1 (UniProt Q8N5C7), for which the log2 fold change was 0.061 (inactive).

Take FAM177A1 isoform 2 (UniProt Q8N128): the log2 fold change is 0.059 (inactive).
